Experiment in all cases: NCI-60 one-dose screen, 48 h (100 = growth as untreated, 0 = no growth, -100 = all killed)
What all share (settings): 10 µM unless noted

The subject of test [1] is HCT-15 colon.
For test [2], the system named is HT29 colon.
The test system of test [3] is SNB-75 CNS.
Test [4] relates to SNB-19 CNS.
Test [5] has as its system U251 CNS.
The test system of test [6] is PC-3 prostate.
The test system of test [7] is SK-MEL-5 melanoma.
For test [8], the system named is LOX IMVI melanoma.
Test [9] relates to SK-MEL-28 melanoma.
Test [10] relates to EKVX NSCLC.
Test [11] concerns SN12C renal.
Test [12] relates to UO-31 renal.
For test [13], the system named is TK-10 renal.
In test [14] the test system is CAKI-1 renal.
Test [15] relates to A498 renal.
Test [16] deals with CCRF-CEM leukemia.
Test [17] deals with MOLT-4 leukemia.
For test [18], the system named is UACC-62 melanoma.
For test [19], the system named is SK-MEL-2 melanoma.
Test [20] has as its system ACHN renal.

About 83,000 compounds went through this panel and 20% of them were active in at least one assay; those are over-represented in the sample as a whole.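 Treatment: one concentration, 48 hours, 96-well format. Scoring: percent growth, with anything below 10 considered active.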 A number with no mark means an inactive call. Activity calls are given as the source filed them.

In the case of `O=C1/C(=C/c2ccc(C(F)(F)F)cc2)COc2ccc(O)c(O)c21`, the growth in [1] was -6.49% (active); in test [2], 8.23% (active); in test [3], 33.4%; in test [4], 27.1%; in test [5] it was -50.6% (active); in test [6] it was -36.1% (active). Further, the growth in test [7] was 68.5%; in test [8], -90.8% (active); in test [9], 72.1%; in test [10], 52.3%; in test [11], -58.6% (active); in test [12], -98.9% (active). Further, the growth in [13] is 11.9%; in [14], -23.6% (active); in test [15], 116%; in [16] it was -3.75% (active); in test [17] it was -1.49% (active).

In the case of `Cc1ccccc1CNc1c2ccccc2nc2ccccc12`, the growth was 14.6% in test [1]; 8.87% (active) in [2]; 45.3% in test [3]; 27.1% in test [4]; 21.3% in test [5]; 33.9% in test [7]. In addition, the growth was 46.7% in test [18]; 9.12% (active) in test [8]; 58.3% in [9]; 40.2% in test [19]; 38.4% in test [10]; 24.3% in [11]. Besides, the growth in test [12] is 15.5%; in [13], 38.7%; in test [20], 11.6%; in test [14], 25.1%; in test [15], -2.25% (active); in [16], 17.6%. Also, in [17], the growth was 8.85% (active).

With `N=C(N)c1ccc(-c2ccc(-c3ccc(F)cc3)s2)s1`, the growth in [1] was -74.2% (active); in test [2] it was -76.1% (active); in test [3], 81%; in test [4], -57.5% (active); in test [5], -89.7% (active); in [7] it was 77.6%. The growth was -67.9% (active) in [18]; -67.2% (active) in test [8]; 83.5% in test [9]; 73.6% in test [19]; 41.4% in test [10]; -50% (active) in test [11]. Moreover, the growth in test [12] was -32.6% (active); in [13], 28.5%; in test [20], -73.7% (active); in test [14], 0.453% (active); in test [15], 58.9%; in [16], -33.6% (active). Also, the growth in test [17] is -44.2% (active).

For `C=C1C(=O)O[C@H]2[C@H]1CC/C(Cn1cc(-c3cc(C(F)(F)F)cc(C(F)(F)F)c3)nn1)=C\CC[C@@]1(C)O[C@@H]21`, the growth in [1] was -90.6% (active); in [2], -86% (active); in test [3], -96.6% (active); in test [4], -80.3% (active); in [5] it was -97.6% (active); in [7], -99.5% (active). Moreover, the growth was -76.6% (active) in test [18]; -87.1% (active) in test [8]; -82.7% (active) in [9]; -84.1% (active) in test [19]; -97.1% (active) in [10]; -77.5% (active) in test [11]. Further, the growth in test [12] is -96.3% (active); in test [13], -99.4% (active); in test [20], -92.6% (active); in test [14] it was -95.3% (active); in test [15], -94.5% (active); in test [16], -32.9% (active). The growth in test [17] was -28.2% (active).

Turning to `CCn1cc(CNc2ccc(C(=O)Nc3cc4cc(OC)c(OC)cc4c(C)n3)cc2)c(C)n1`, the growth was 23.1% in test [1]; 54.1% in [2]; 77.1% in [3]; 90% in [4]; 71% in [5]; 1.46% (active) in [7]. Also, the growth in [18] is 6.57% (active); in [8] it was 23.9%; in test [9], 50.4%; in [19], 11.5%; in test [10], 59.7%; in test [11], 67%. Besides, the growth was 22.4% in test [12]; 49% in test [13]; 36.1% in test [20]; 30.1% in test [14]; 93.6% in test [15]; 11.8% in test [16]. In [17], the growth is 9.9% (active).

As to `C=CCn1c(SCC(=O)Nc2ccc(C(=O)/C=C/c3cc(OC)c(OC)c(OC)c3)cc2)nnc1-c1cc(-c2ccc(OC)cc2)nc2ccccc12`, the growth was 83.4% in test [1]; 101% in [2]; 85.1% in test [3]; 90.3% in test [4]; 88.3% in test [5]; 94.9% in test [7]. Besides, the growth in test [18] was 90.1%; in test [8] it was 94.9%; in test [9], 101%; in test [19] it was 102%; in test [10], 100%; in [11], 90.3%. Besides, the growth is 76.3% in [12]; 121% in [13]; 89.2% in [20]; 81.5% in [14]; 89% in test [15]; 66.6% in [16]. For the same compound, in test [17], the growth is 66.4%.

As for `Cn1c(O)c(C(/C=C/c2ccccc2)=Nc2ccccc2N)c(=O)n(C)c1=O`, the growth was 91.5% in test [1]; 72.1% in test [2]; 90.7% in test [3]; 101% in [4]; 101% in test [5]; 75.4% in test [7]. The growth in test [18] was 76.1%; in [8] it was 90.3%; in [9], 120%; in [19], 129%; in test [10], 82%; in test [11], 96.1%. Also, the growth in [12] was 83.4%; in [13], 134%; in [20], 99.3%; in [14] it was 102%; in [15] it was 130%; in [16], 67.3%. Moreover, the growth in test [17] is -43.5% (active).

With `FC(F)(F)c1[nH]ncc1-c1nc2c(N3CCCCC3)cc3[nH]ncc3c2c2c1CCCC2`, the growth in test [1] is 5.17% (active); in test [2], 1.21% (active); in test [3], -73.8% (active); in test [4], 7.25% (active); in [5], 3.57% (active); in test [6], 0.448% (active). In addition, the growth in test [7] was -68.2% (active); in [8] it was -68.9% (active); in test [9], -6.99% (active); in test [19], -34% (active); in test [10], 13.2%; in test [12] it was -19.6% (active). In addition, the growth was 1.88% (active) in test [13]; 4.67% (active) in test [20]; 5.43% (active) in [14]; -71.6% (active) in test [15]; 4.61% (active) in test [16]; -0.165% (active) in [17].

(Values after PubChem BioAssay (NCI).)
